Each structure is given as a SMILES string. Potency and affinity values are given separately. The source made the active and inactive calls.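 How the source made its calls: active means compounds lowering cell ATP signal with a fitted half-effect dose at most twice the top valid dose; inconclusive means flat curve with 30 to 70% signal loss, or bad fit; inactive means wrong direction, flat within 30%, or weaker than limit.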

We go through 34 compounds from PubChem BioAssay AID1053117 (Broad Institute, 2014).

This assay can be described thus: viability loss in HEK293 kidney cells – cell-based, cherry-picks, set 5, cytotoxicity control, dose response (AID 1053117).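 Further: more negative means greater loss of ATP signal and more cytotoxicity.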 Particulars: HEK293T viability, CellTiter-Glo ATP luminescence, 72 h; series mostly up to 26 µM; activity change, negative = cytotoxicity: at the top concentration. (In general: In ATP-based viability assays light output follows the ATP content of the culture.)
For `COCC(=O)Nc1ccc2c(c1)C(=O)N(C)[C@H]1CC[C@@H](CC(=O)NCc3ccccc3Cl)O[C@H]1CO2`, the “activity change, negative = cytotoxicity” value was 0.812% (inactive).

As for `Cc1ccccc1S(=O)(=O)N1CC[C@H]2[C@H](CO)Nc3ccc(-c4ccc(C#N)cc4)cc3[C@H]21`, the “activity change, negative = cytotoxicity” value is -16.2% (inactive). With `C[C@@H](O)C#Cc1ccc2c(c1)O[C@@H](CN(C)C)[C@@H](C)CN([C@@H](C)CO)S2(=O)=O` the figure was -7.13% (inactive); with `CCc1ccc(NC(=O)CSc2nnc(-c3ccco3)o2)cc1`, -13.1% (inactive). With `C[C@H](CO)N1C[C@H](C)[C@@H](CN(C)Cc2ccc(-c3ccccc3)cc2)Oc2ccc(NC(=O)C3CCCCC3)cc2C1=O` the figure was -16.4% (inactive).

Consider `COC(=O)C[C@@H]1CC[C@H]2[C@@H](COc3ccc(NC(=O)Cc4cccs4)cc3C(=O)N2C)O1`, for which the “activity change, negative = cytotoxicity” value is -13.2% [at 23.5 µM] (inactive).

`O=C(c1cccnc1)N1C[C@H]2[C@@H](c3ccccc31)[C@@H](CO)N2CC1CCCC1`: the “activity change, negative = cytotoxicity” value is -16% (inactive).

`O=C(Nc1ccccc1F)N1C[C@@H]2[C@H](c3ccccc31)[C@@H](CO)N2C(=O)C1CC1`: the “activity change, negative = cytotoxicity” value is -6.87% (inactive). With `Cc1ccc(S(=O)(=O)N2CC[C@@H]3[C@H](CO)Nc4ccc(-c5cccc(C(=O)N(C)C)c5)cc4[C@@H]32)cc1`, the “activity change, negative = cytotoxicity” value is 0.347% [at 8 µM] (inactive). `Cc1ccc(Nc2nnc(SCc3ccccc3)s2)cc1`: the “activity change, negative = cytotoxicity” value is -6.05% (inactive). With `C[C@H](CO)N1C[C@H](C)[C@H](CN(C)Cc2ccccc2)Oc2ncc(-c3ccccc3)cc2C1=O` the figure was -17.3% (inactive); with `Cc1ccc(S(=O)(=O)N2CC3(C)CN(S(=O)(=O)c4ccc(C)cc4)CC(C)(C2)C3=O)cc1`, -8.44% (inactive).

Regarding `CS(=O)(=O)N1CCN(c2ccc(NC(=O)c3ccc([N+](=O)[O-])o3)cc2)CC1`, the “activity change, negative = cytotoxicity” value is 0.414% (inactive).

Regarding `CC(C)NC(=O)N(C)C[C@H]1Oc2ccc(NC(=O)CCN3CCOCC3)cc2C(=O)N([C@H](C)CO)C[C@@H]1C`, the “activity change, negative = cytotoxicity” value was -4.33% (inactive). For `COCC(=O)Nc1ccc2c(c1)C(=O)N(C)[C@H]1CC[C@@H](CC(=O)NCc3ccccc3Cl)O[C@@H]1CO2`, the “activity change, negative = cytotoxicity” value was -9.24% (inactive). With `C[C@@H]1CN([C@@H](C)CO)C(=O)c2cc(-c3ccccc3)cnc2O[C@@H]1CN(C)C(=O)c1cccc(F)c1` the figure was -7.36% (inactive); with `O=S(=O)(c1ccccc1F)N1CC[C@@H]2[C@H]1c1cc(-c3cccc(F)c3)ccc1N[C@@H]2CO`, -2.3% (inactive); with `O=C(OCC(O)C(O)COC(=O)c1ccccc1)c1ccccc1` (centres undefined), -13.8% (inactive).

As to `CC(C)(C)[S@@](=O)N1Cc2cc(C(=O)NCc3ccccc3F)nc(-c3cccc(-c4cncnc4)c3)c2[C@H]1CCO`, the “activity change, negative = cytotoxicity” value was -17.1% (inactive). In the case of `O=C(CSc1nc2ncc(Cl)cc2[nH]1)c1c[nH]c2ccccc12`, the “activity change, negative = cytotoxicity” value is 1.16% (inactive).

On to `CC1CN(C(=O)c2cc3c(=O)n4ccccc4nc3n2C)CC(C)O1` (centres undefined), for which the “activity change, negative = cytotoxicity” value is -20.5% (inactive). With `N#Cc1ccc(-c2ccc3c(c2)[C@@H]2[C@@H](CCN2S(=O)(=O)c2cccc(F)c2)[C@@H](CO)N3)cc1` the figure was -14.5% [at 23.5 µM] (inactive); with `O=C(c1cccnc1)N1C[C@@H]2[C@H](c3ccccc31)[C@@H](CO)N2CC1CCCC1`, -1.24% (inactive); with `C[C@H](CO)N1C[C@H](C)[C@H](CN(C)C)Oc2cc(C#C[C@@H](C)O)ccc2S1(=O)=O`, -0.273% (inactive). With `CC(C)Cc1nnc(NC(=O)CSc2nc(N)cc(=O)[nH]2)s1` the figure was -11.3% (inactive); with `CCOC(=O)c1cnc(SCc2nc(N)nc(Nc3ccc(OC)cc3)n2)nc1N`, -16.9% (inactive); with `Cc1ccc(-c2nc3ncccc3o2)cc1NC(=O)c1ccco1`, -5.3% (inactive). With `COc1ccccc1CNc1nc(NCc2cnc(C)cn2)c2sccc2n1` the figure was -6.21% (inactive); with `CC1(C)Cc2c(C#N)c(SCC(=O)c3ccccc3)nc(N3CCOCC3)c2CS1`, 3.32% (inactive). Turning to `CC(NC(=O)CSc1ccc(S(=O)(=O)N2CCOCC2)cn1)c1ccc(Cl)cc1Cl` (centres undefined), the “activity change, negative = cytotoxicity” value is -20.9% (inactive). With `Cc1cccc(N2CCN(S(=O)(=O)c3cn(C)cn3)CC2)c1C` the figure was 0.767% (inactive).

`CC(C)(C)c1cc(Cl)c(O)c(NC(=S)NC(=O)c2cccnc2)c1`: the “activity change, negative = cytotoxicity” value was -26.8% (inactive).

Regarding `Cc1cccc(NC(=O)c2ccc(C3SCC(=O)N3CCc3ccccc3)cc2)c1` (centres undefined), the “activity change, negative = cytotoxicity” value is -18.7% (inactive). With `C[C@H]1CN([C@@H](C)CO)C(=O)c2cc(NC(=O)C3CCCCC3)ccc2O[C@H]1CN(C)Cc1ccc(-c2ccccc2)cc1` the figure was -8.49% (inactive).
